# Screens from PubChem BioAssay.
# PostGolgi yeast – phenotypic screen on post-Golgi transport, primary screen. inhibition, % at 10 µM. 98,000 compounds, 0.9% hits. post-Golgi transport phenotypic cell assay;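 also: yeast cells grown in 1536-well plates; yeast grown about 18 h at 30C before absorbance read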
# PostGolgi ctrl – growth inhibition of yeast control strain, primary screen, counter-screen for post-Golgi transport modulator project. efflux-deficient yeast background strain, growth absorbance A615, 16 h. inhibition, % at 10 µM. 98,000 compounds, 5% hits. AID 738, 2007
# Cav32 inh – Cav3.2 calcium influx blockers – cell-based, Fluo-4 calcium fluorescence, FDSS, MLSMR library, primary screen | Voltage-dependent T-type calcium channel subunit alpha-1H (Homo sapiens), O95180 | Cav3.2-expressing cells; stronger effect = lower value | B-score at 10 µM | 100,000 compounds, 4% hits | AID 449739, 2010;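 active = single-dose well whose peak fluorescence ratio is a statistical outlier from its plate by either plate-standardised score or position-corrected B-score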
# PTK2B oligo ant – antagonists of Pyk2 self-association, primary screen, Q293 cells, FERM NanoBiT luminescence, HTS; Protein-tyrosine kinase 2-beta (Homo sapiens), Q14289; stronger effect = lower value; z-score (the deposit names both 25 µM and 10 µM); 99,000 compounds, 0.83% hits; AID 1347419, 2020;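 active = Z-score of -3 or lower, scaled per plate to the spread of control and sample wells; inactive = z-score above -3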;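 also: negative z-score means lost luminescence so less FERM oligomerization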
# Active calls of the source: *; . = not tested or not shown. An excerpt weighted towards active compounds, which were near 8% of everything screened. Rule as the data show it, unless noted: active = inhibition above about 30%; inactive = the rest.
SMILES,PostGolgi yeast,PostGolgi ctrl,Cav32 inh,PTK2B oligo ant
Cc1ccc(N(C(=O)C2CCCC2)C2C=CS(=O)(=O)C2)cc1 (stereo not given),5,39*,.,0.19
Cc1nn(Cc2ccc(Cl)c(Cl)c2)c(C)c1NC(=O)c1sc2ccccc2c1Cl,-7,16,-8.1*,-0.12
CCCOCCOC(=O)c1[nH]c2c(c1C)C(=O)CC(c1cc(OC)ccc1OC)C2 (stereo not given),3,12,-5.3*,.
Cc1cc(C(=O)N/N=C/c2cccc([N+](=O)[O-])c2)c(C)o1,-6,11,-0.55,-0.76
CCOC(=O)c1sc(NC(=O)CN(CC(C)C)CC(C)C)c(C(=O)OCC)c1C,4,-4,-1.7,-0.84
Cc1ccc(SCCNC(=O)C(CO)(CO)CO)cc1,-7,3,0.068,0.24
C/C=C/C=C/[C@H]1Cc2cc(O)cc(O)c2O1,.,.,0.1,.
Cc1cc2nc(CCN(Cc3cccnc3)C(=S)Nc3ccccc3)[nH]c2cc1C,-2,8,-0.66,-1.1
O=C(Cc1ccc(Cl)cc1)NCCCn1ccnc1,30,-2,0.42,-0.22
COC(=O)C1=C(N)N(c2ccccc2C(F)(F)F)C2=C(C(=O)CCC2)C1c1ccc2c(c1)OCO2 (stereo not given),-6,12,0.37,-4.3*
Cc1ccc(COn2c(-c3ccc(Cl)cc3Cl)nc3ncccc32)cc1,9,64*,-5.4*,-0.99
O=C(Nc1cccnc1)c1cc(-c2ccc3c(c2)OCO3)on1,2,6,0.044,1.2
Cc1cc(C)c(S(=O)(=O)NCCn2ccc3ccccc32)c(C)c1,0,57*,-0.35,.
Cc1ccc(NC(=O)CN(C)S(=O)(=O)c2cccc3nsnc23)cc1Cl,-1,17,-7.2*,0.71
O=C(NCc1ccccc1)NS(=O)(=O)c1ccccc1Cl,30*,-4,0.86,0.56
CNc1nc(OCC(F)(F)F)nc(N2CCOCC2)n1,22,7,0.27,0.39
CCCOC(=O)c1ccc(Oc2c(-c3ccc(O)cc3O)n[nH]c2C)cc1,1,38*,-3,-2.1
COCCNC(=O)c1c(N)n(-c2cccc(C)c2)c2nc3ccccc3nc12,16,14,-6.1*,0.08
CCn1nc(C(=O)NNC(=O)COc2ccccc2C)c2ccccc2c1=O,.,.,.,1.6
COc1cccc(C2=CC(=O)CC(c3ccco3)C2)c1 (stereo not given),.,.,-0.36,.
COC(=O)CCCC(=O)N1CCOCCN(C(=O)CCCC(=O)OC)CCOCC1,5,-3,0.0092,-0.07
Nc1c(C(=O)OCC2CCCO2)c2nc3ccccc3nc2n1C1CCCC1 (stereo not given),9,48*,-2.9,-2.4
COc1ccc(Cl)cc1NC(=O)CSc1nnc(Cc2cccn2C)n1-c1ccc(F)cc1,4,32*,-6*,.
COc1cccc(NC(=O)C(OC(=O)/C=C/c2ccc3c(c2)OCO3)c2ccccc2)c1 (stereo not given),3,10,-5.1*,-0.27
O=C(CSc1nc2sc3c(c2c(=O)n1-c1ccccc1)CCCC3)NCc1ccco1,-1,32*,.,.
SMILES,PostGolgi yeast,PostGolgi ctrl,Cav32 inh,PTK2B oligo ant
O=C(C1CC1)N1CCc2cc(Br)cc(S(=O)(=O)NCCN3CCOCC3)c21,10,21,-0.45,-0.38
COc1ccc(-c2cc(CN3C(=O)c4ccccc4C3=O)on2)cc1,.,.,1.5,-0.19
O=C(Nc1nc2cc(Cl)ccc2s1)C1CCCN(S(=O)(=O)c2cccc3cccnc23)C1 (stereo not given),2,36*,-0.32,.
Cc1cc(C)n2nc(SCc3nnc(SCc4ccccc4Cl)s3)nc2n1,-2,36*,-0.079,2
CCCN(CCC)c1nc2ccccc2n2c(C)nnc12,10,45*,-4,-1.2
O=C(CCc1ccccc1)n1nc(-c2ccco2)nc1SCc1ccccc1,-1,9,.,.
COc1cccc(-c2nc(N3CCCCC3C)c3ccccc3n2)c1O (stereo not given),18,75*,0.48,-1.2
CN(CC(=O)Nc1ccc(Cl)cc1)CC(=O)Nc1cc(Cl)ccc1C#N,1,39*,-3.6,-0.43
Cc1ccc(OC(C)C(=O)Nc2ccc(S(=O)(=O)Nc3cc(C)on3)cc2)cc1 (stereo not given),2,33*,0.55,0.15
COc1ccc2c(c1)OCC1=C2CCC2(C)C(=O)CC=C12 (stereo not given),0,4,.,.
CCn1c(CNc2ccc(Cl)cc2)nnc1SCC(=O)OC1CCCCC1,.,.,-8.4*,0.43
O=C(Cn1ccsc1=NC(=O)C(F)(F)F)c1ccccc1,-7,14,-0.12,-0.27
CC(=O)Nc1cc(C(=O)N2CCN(C)CC2)ccc1Sc1ccc(C)cc1,2,25,1.3,1.4
C[N+]1(C)CCCC(OC(=O)C(O)(c2ccccc2)c2ccccc2)C1 (stereo not given),.,.,-4.5*,.
CN1CCN(c2nc(-c3ccco3)cc(C(F)(F)F)n2)CC1,9,1,0.052,-0.08
COc1ccc(NC(=O)CSc2nnc(CCC(=O)Nc3ccc(C)c(Cl)c3)n2C)cc1,-5,4,0.22,2.4
CC(N=C1NS(=O)(=O)c2ccccc21)c1ccccc1 (stereo not given),16,7,-0.62,0.92
CCN(CC)S(=O)(=O)c1ccc(C(=O)Nc2cccc(C)c2)cc1,-4,7,-1.6,-0.63
CC(C)c1nnc(NC(=O)c2c(O)c3cccc4c3n(c2=O)CCC4)s1,80*,59*,-0.61,-0.72
Cc1ccc(NC(=O)N(Cc2ccc3c(c2)OCO3)Cc2cc3cc4c(cc3[nH]c2=O)OCCO4)cc1,24,56*,-0.83,0.01
O=S(=O)(c1ccccc1)n1nc(-c2ccccc2)nc1NCc1ccco1,2,36*,-4.5*,0.14
Cc1cccc(OCc2nnc(SCC(=O)N(C(C)C)C(C)C)n2Cc2ccco2)c1C,17,12,-6.6*,-0.87
CCOC(=O)c1ccc(NC(=O)c2nc[nH]c2C(=O)N2CCN(c3ccccc3)CC2)cc1,.,.,-0.24,.
CC(CC(=O)NCc1cccnc1)c1ccccc1 (stereo not given),.,.,1.1,0.15
OCCn1c(-c2ccc3c(c2)OCO3)csc1=Nc1ccccc1,5,24,-5.4*,-0.72
SMILES,PostGolgi yeast,PostGolgi ctrl,Cav32 inh,PTK2B oligo ant
COc1ccc(-c2nnc(SCC(=O)Nc3cc(F)ccc3C)o2)cc1,-20,9,-5.6*,.
c1ccc(Nc2ncnc3sc4c(c23)CCC4)cc1,-2,6,-1.6,-0.5
O=c1c2ccccc2ncn1CCCSc1ccccc1,-1,11,-0.019,1.3
CCN(CC)C(=O)c1cnn(-c2ccccc2)c1NC(=O)c1ccccc1F,.,.,0.83,-0.64
CC1=C(CC(=O)c2ccc(Cl)cc2)C(=O)c2ccccc2C1=O,-1,8,0.018,-1.5
O=C(CSc1nnnn1-c1ccc(F)cc1)Nc1nc2ccccc2s1,-7,9,-0.74,0.36
